Source: paper PMC13494018

Molecular target: CD276, Q5ZPR3
Sequence (Q5ZPR3 whole entry): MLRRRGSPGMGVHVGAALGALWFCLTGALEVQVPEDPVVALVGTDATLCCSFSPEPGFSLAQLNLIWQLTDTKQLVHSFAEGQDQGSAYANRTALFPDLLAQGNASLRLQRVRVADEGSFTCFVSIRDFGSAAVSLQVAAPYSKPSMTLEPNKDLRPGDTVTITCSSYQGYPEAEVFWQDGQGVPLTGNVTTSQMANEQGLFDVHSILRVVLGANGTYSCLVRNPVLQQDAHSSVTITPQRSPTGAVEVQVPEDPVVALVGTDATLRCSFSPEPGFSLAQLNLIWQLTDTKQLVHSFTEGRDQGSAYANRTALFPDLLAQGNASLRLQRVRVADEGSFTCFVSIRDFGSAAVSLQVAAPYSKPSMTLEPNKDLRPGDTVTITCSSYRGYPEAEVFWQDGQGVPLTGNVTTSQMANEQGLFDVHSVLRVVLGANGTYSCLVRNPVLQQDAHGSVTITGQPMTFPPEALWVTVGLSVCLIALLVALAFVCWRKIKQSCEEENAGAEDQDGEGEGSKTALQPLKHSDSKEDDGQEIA

Row | Binder | binding in a display sort
1 | design_488_244881a1-ba0c-4c08-ad9c-1f64cf93580a_1954_dldesign_0_cycle1_af2pred (protein) AAAQEVAQTAAIMDAALIAAKQSPELLKEMMDVAVAHTKASADPAATLAVLKEKAAKIAEEGTPEAAKIAKAAVAEAA | not found (inactive)
2 | design_488_244881a1-ba0c-4c08-ad9c-1f64cf93580a_1793_dldesign_0_cycle1_af2pred (protein) EAEELLARARAVEERGAELAAAAEALASVPGAASLKAHVAQALRAAQQAREAVADPEEATRLLRAAEASLRNAELVLEGMKIQAA | not found (inactive)
3 | design_488_244881a1-ba0c-4c08-ad9c-1f64cf93580a_578_dldesign_0_cycle1_af2pred (protein) GAAAAARRAAAFTLLEIARSLVAAGPQYAGSAIRTAAQALALVAPEYEEEVRAVGREEGAAAAVEYARELLA | not found (inactive)
4 | design_488_244881a1-ba0c-4c08-ad9c-1f64cf93580a_858_dldesign_0_cycle1_af2pred (protein) DEEREKLLAEAEKYLAAAVAAAKAAGVQGGQVRAIANSLAIALRTGNTAGAATLLTSLVATAAKVGPEVLTHANKAKEKATQWIALA | not found (inactive)
5 | design_488_244881a1-ba0c-4c08-ad9c-1f64cf93580a_782_dldesign_0_cycle1_af2pred (protein) AAAQAARAYAVLKAHADAAAKRAAELAAEGAEGARAGAQLLAVVSDAAAGAAKAFPEYAAELNALAAAAAAAAAAAAAAAAAAEAAA | not found (inactive)
6 | design_488_244881a1-ba0c-4c08-ad9c-1f64cf93580a_1220_dldesign_0_cycle1_af2pred (protein) DETEKKREEAKKEAEKLIEELEKAGKEVAAVPAASNMALATAKQGKKQLKEAEKLSPEEALKVYEAVKKSAEVALEIARATKAALAA | not found (inactive)
7 | design_488_244881a1-ba0c-4c08-ad9c-1f64cf93580a_642_dldesign_0_cycle1_af2pred (protein) AEAARKAALAVRTAAASFKAAADAGASAEAVKKLGEVMAQSVEAYDPEVGKEVKAKVEELAKLPDAKKAAAELAKFMEAKAKEVAAK | not found (inactive)
8 | design_488_244881a1-ba0c-4c08-ad9c-1f64cf93580a_1684_dldesign_0_cycle1_af2pred (protein) AAATAQAKADAAKAKAAVESGQDTSALATGHLLRAYSLDPAVADATLAELKALAAGRGTAVATQAIANFAAGVA | not found (inactive)
9 | design_488_244881a1-ba0c-4c08-ad9c-1f64cf93580a_1252_dldesign_0_cycle1_af2pred (protein) DAARRQGAVAFMQQVLESAKNYPEAAPIAQAGLDRVAAAVAAGAPADEVVALARREAAAANKAMIAAAKA | not found (inactive)
10 | design_488_244881a1-ba0c-4c08-ad9c-1f64cf93580a_2073_dldesign_0_cycle1_af2pred (protein) GSMEELKERAKRIFEEANRVLARASRVATANPAALPLASRAIAEAVRAQELANEALKTDPETGKELLERAEEELREARRYLEEAEAA | not found (inactive)
11 | design_488_244881a1-ba0c-4c08-ad9c-1f64cf93580a_2450_dldesign_0_cycle1_af2pred (protein) AEERERLTEKARLALEAAESLVAEAERTSPERAAALARSALRFAAEAERYAKEAGDEEIAARAREVRARAEAIL | binds (active)
12 | design_488_244881a1-ba0c-4c08-ad9c-1f64cf93580a_1131_dldesign_0_cycle1_af2pred (protein) DEASEKAEAAYNKAKALEAAGADPNDILAAYVDAMGYLSEAARAAREAGREEEAEKWQAKLKEAQKNATKAAKAAVAAARA | not found (inactive)
13 | design_488_244881a1-ba0c-4c08-ad9c-1f64cf93580a_2117_dldesign_0_cycle1_af2pred (protein) AAEEFAKKEAEKAAEVAKTGTPEEAKKAATKLAKKVADAFGVGEALRMLAIAMKMVADDPAKVAAMRAAAAEVQRAAL | not found (inactive)
14 | design_488_244881a1-ba0c-4c08-ad9c-1f64cf93580a_2145_dldesign_0_cycle1_af2pred (protein) MKEEEVEKKIEEAAKIAGITMRVLKKLLPDDPFLATQLAMKVAVELGKKVGELAGSEEVEKRAYEAAIEAMMKAAV | not found (inactive)
15 | design_488_244881a1-ba0c-4c08-ad9c-1f64cf93580a_492_dldesign_0_cycle1_af2pred (protein) ATALLRSALAQAKSAIIAMKQDPEQGAQLAEGAALTAKAAGDEETAKKLEEAAKLAKEGKAEEAIKLLEEAAKELAKAI | not found (inactive)
16 | design_488_244881a1-ba0c-4c08-ad9c-1f64cf93580a_1807_dldesign_0_cycle1_af2pred (protein) AEEEESRRRAEGAKAFLDQILAAAQASASNPAALAALAASAEANAKSVAAAASPEYAKEVRDYAAKVVAQINALAA | not found (inactive)
17 | design_488_244881a1-ba0c-4c08-ad9c-1f64cf93580a_1769_dldesign_0_cycle1_af2pred (protein) GEEAKKLKEKADELFAKAKAVLEDPTATKEELTEAAIYASEAAVLYLKAAGLASPEEREEYLKKAVEASKIAIELAAKA | not found (inactive)
18 | design_488_244881a1-ba0c-4c08-ad9c-1f64cf93580a_1393_dldesign_0_cycle1_af2pred (protein) SPADEVAARLNALLGAAIKALAADPAAGLALAEEARRLAEELAKKYPTPEVKRVAEAAKKMADAIGAAAQAQLAAAQA | not found (inactive)
19 | design_488_244881a1-ba0c-4c08-ad9c-1f64cf93580a_1921_dldesign_0_cycle1_af2pred (protein) DKATLAAQAQAVVNATKIAVEAAEKAIKEGDKEAAKKAAEGLKQMVEVAEAMAKQLEAAGADQAVIDAVKEAAEAAKKAAEKAEKFA | not found (inactive)

Row | Binder | binding in a display sort
20 | design_488_244881a1-ba0c-4c08-ad9c-1f64cf93580a_362_dldesign_0_cycle1_af2pred (protein) AEEERRRAALAERARAVLQQAAAVGSQAAIADPSVSGTILDGLKEAYELLARGEVERALEVAEALLASAQATLAAL | not found (inactive)
21 | design_488_244881a1-ba0c-4c08-ad9c-1f64cf93580a_478_dldesign_0_cycle1_af2pred (protein) ITEAEAKELAEMVRTPETAPEAAARLEALGAASTPGQAAFFRAAAALARLAAEAPEEERPRYAEGVLKILQAAI | not found (inactive)
22 | design_488_244881a1-ba0c-4c08-ad9c-1f64cf93580a_2241_dldesign_0_cycle1_af2pred (protein) GAALLAQAQALMKAANATAAAGDTATAAAAWADAAKKLAELAKEAAKEDPAYAATIQAMADMSKYIAEQAKA | not found (inactive)
23 | design_488_244881a1-ba0c-4c08-ad9c-1f64cf93580a_1058_dldesign_0_cycle1_af2pred (protein) MAEAQALLLETAKEAYEYAKEDPENAEYYLAAATHVLRALSALTTDPAKAIELLEKAIEEAKKTDPEKGEELIKKIEEAKKLVEAAA | not found (inactive)
24 | design_610_f34cc193-997c-4684-af32-2a8002718429_113_dldesign_0_cycle1_af2pred (protein) AAAAAAAAEKAAAVAAIKEIAEAAKAHAATVGFRALAASAATVVRLAEQGLWTPEGVKKALEVLKAIYEAELAALKAAAA | not found (inactive)
25 | design_488_244881a1-ba0c-4c08-ad9c-1f64cf93580a_2479_dldesign_0_cycle1_af2pred (protein) SEEYIKEAEKLLKEAKEVAAVAKASGDPVALRGAAAFADAVKQVALAKAKKASEEVAKKLEEIAKEAEKLAKELRAAAAA | not found (inactive)
26 | design_488_244881a1-ba0c-4c08-ad9c-1f64cf93580a_1644_dldesign_0_cycle1_af2pred (protein) KEAVVREAGEALEELLRYASRIDPAEGARLVAEASRILRQAVLGDEEEAEEARERVERLREEARERAEAA | not found (inactive)
27 | design_610_f34cc193-997c-4684-af32-2a8002718429_112_dldesign_0_cycle1_af2pred (protein) MEEVKEEVIKVIEEAAAKAKKAIEADPSTAWAHASAAYATASKAIIANAPKLSPEEMTEVGEVFLKNMKELTEHAKAVAAA | not found (inactive)
28 | design_488_244881a1-ba0c-4c08-ad9c-1f64cf93580a_2213_dldesign_0_cycle1_af2pred (protein) AEAQAALIAAKGYYYLAQSYYTHVANNPSLPAEEKKQAAKNAKEAAEKAEEYAKKAGPEAQPYAEKAKKYAEETKKLAEEYA | not found (inactive)
29 | design_488_244881a1-ba0c-4c08-ad9c-1f64cf93580a_688_dldesign_0_cycle1_af2pred (protein) DTARQALIASAQQARKQLEAAKALTPEEQARAAQAVLELARQLAESAEAAGDEEALALAREVAEAAEAAIKEAKAA | not found (inactive)
30 | design_488_244881a1-ba0c-4c08-ad9c-1f64cf93580a_1178_dldesign_0_cycle1_af2pred (protein) SDAEKAESALKFLNTLEEIGIIAKKEYGPEFAQNMINSIENSSKIFAAAVSPEYAKKILEKAKEAIEKIKAA | not found (inactive)
31 | design_488_244881a1-ba0c-4c08-ad9c-1f64cf93580a_2397_dldesign_0_cycle1_af2pred (protein) AVAAAEQRVKEAAAKVAKALADEPFDVIYAAIMKEGEKIGKETGLEKQIKAEAVKEAQAAFVARAKAQIAAA | not found (inactive)
32 | design_488_244881a1-ba0c-4c08-ad9c-1f64cf93580a_1386_dldesign_0_cycle1_af2pred (protein) DQARKATEAAAKALLAQVERLSEEAVKAAKEDPAEAKRYLEAAEALRDVIAGLADEEIAKEYAAKAKEIIEKARKEVEAYLAAK | not found (inactive)
33 | design_488_244881a1-ba0c-4c08-ad9c-1f64cf93580a_631_dldesign_0_cycle1_af2pred (protein) GLRESTEKVLEVAGQLAAQTAATSPELGPQAAAVAEAGRARAEALIAAGDYEGAFAAANEAAAQLSRLAVQAAQAAAAA | not found (inactive)
34 | design_488_244881a1-ba0c-4c08-ad9c-1f64cf93580a_1373_dldesign_0_cycle1_af2pred (protein) MTAAQAAAAVASLAQSAVLAAKQDPALAKQAVEAAQSFAIWATTKLGDAALAEAAAKALKDAGKAAPAVAKQAEAAAKAVLDTAKKL | not found (inactive)
35 | design_488_244881a1-ba0c-4c08-ad9c-1f64cf93580a_2417_dldesign_0_cycle1_af2pred (protein) SAALEAAKQAYDDAAKAAEEAAKDPAVAETAAAAKKSLKAFADEMTAFIKASTDEADKQAAADTLKLYAKNITNQLKAAAAAA | not found (inactive)
36 | design_488_244881a1-ba0c-4c08-ad9c-1f64cf93580a_1486_dldesign_0_cycle1_af2pred (protein) SAAGQLALDTAKTFMQQAKELAKQDPQLALAALQSAKLAADGAIADPATAAQGKALKAEVKAQEAAVKAAAAAAA | not found (inactive)
37 | design_488_244881a1-ba0c-4c08-ad9c-1f64cf93580a_765_dldesign_0_cycle1_af2pred (protein) AADVAQAKEYAKQAKEFAEQADPELAKEVGKEAEALVKEAEADPSKAAEYLNKVGQLYVQAAAAAMKKLA | not found (inactive)
38 | design_488_244881a1-ba0c-4c08-ad9c-1f64cf93580a_931_dldesign_0_cycle1_af2pred (protein) MKELEEAAKRALELAPPEHRPLMERLVAIARELAKIIGDEEAAAILGEGVLEGARDPERAVDITMAAQGAAIRLAHARQSA | not found (inactive)
